# Results taken from PubChem BioAssay (Tox21).
# Several values for one entry are separate records, joined by “and”; a condition that tells them apart may be missing. Identical values can stand only once. Records with an inconclusive call do not appear. Entries that show only a call come without a potency. Activity calls are given as the source filed them. Unless noted, the call rests on the fitted dose curve; in most records, active means well fitted curve in the direction sought with a large enough effect in the repeat runs; inconclusive means weak or mixed curves; inactive means no such curve, though single readings can be large; an effect the other way counts as inactive or inconclusive.
# Tests used:
# [1] = qHTS assay for small molecules that induce genotoxicity in human embryonic kidney cells expressing luciferase-tagged ATAD5 (AID 651632); further: nearly all actives have a fitted effect of over 15% in size
# Method in brief: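 Test compounds were delivered by pin tool onto HEK293T reporter cells (2,000/well) expressing ATAD5 fused to luciferase. After 16 hr at 37C, 5% CO2, Amplite was added for 30 min at room temperature and luminescence was measured.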
# [2] = qHTS assay for small molecule agonists of the p53 signaling pathway - cell viability (AID 651633; calls by dose curve;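 further: p53RE-bla HCT reporter cells with a stable beta-lactamase p53 reporter; series mostly up to about 83 µM; nearly all actives have a fitted effect of over 30% in size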)
# Method in brief: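 p53RE-bla cells were treated with compound for 16 hours at 37 C. Cytotoxicity was then measured as CellTiter-Glo luminescence after 30 min at room temperature.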
# [3] = qHTS assay for small molecules that induce genotoxicity in human embryonic kidney cells expressing luciferase-tagged ATAD5 - cell viability (AID 651634; calls by dose curve; further: nearly all actives have a fitted effect of over 25% in size)
# Method in brief: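 Quantitative high-throughput format. HEK293T cells expressing ATAD5 fused to luciferase were plated at 2,000 cells/well and treated 15.5 hr with compound versus DMSO. Viability was determined by fluorescent live-cell protease substrate, 30 min at 37C.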
# [4] = qHTS assay for small molecule disruptors of the mitochondrial membrane potential - cell viability (AID 720634; calls by dose curve;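 further: human HepG2 liver cancer cells; series mostly up to about 83 µM; nearly all actives have a fitted effect of over 20% in size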)
# Method in brief: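 Same-well counter-screen: following the MMP dye addition, CellTiter-Glo was added to 1 hr compound-treated HepG2 cells and luminescence read after 30 min at room temperature.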
# [5] = qHTS assay for small molecule disruptors of the mitochondrial membrane potential (AID 720635); further: potency means the concentration at half of the fitted maximal effect
# Method in brief: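 HepG2 cells exposed to compound 1 hr at 37C, then Mito-MPS dye 30 min. Ratio read of aggregate (540/590 nm) versus monomer (490/535 nm) fluorescence.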
# [6] = qHTS assay to test for compound auto fluorescence at 590 nm (red) in HepG2 cells (AID 720674)
# Method in brief: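 Seeding: 2,000 HepG2 cells/well, MEM/10% FBS, overnight 37 C. Dosing: compound vs DMSO. Incubation: 1 hr, 37 C, 5% CO2. Read: fluorescence 540 ex/590 em, Rose Bengal sodium as red reference.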
# [7] = qHTS assay to test for compound auto fluorescence at 460 nm (blue) in HEK293 cells (AID 720678)
# Method in brief: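 HEK293 cells (2,000 per well, medium with 10% dialyzed FBS) attached for 4-5 hr at 37C, then received compound and stood overnight at 37C, 5% CO2. Blue fluorescence was read at Ex/Em 405/460 nm and expressed relative to triamterene.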
# [8] = qHTS assay to test for compound auto fluorescence at 590 nm (red) in HEK293 cells (AID 720679)
# Method in brief: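 HEK293 cells (2,000/well, medium with 10% dialyzed FBS) attached for 4-5 hr at 37C, received 23 nL compound and were incubated overnight at 37C, 5% CO2. Red fluorescence was then read at 540/590nm Ex/Em, referenced to Rose Bengal sodium.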
# [9] = qHTS assay to test for compound auto fluorescence at 535 nm (green) in HEK293 cells (AID 720680)
# [10] = qHTS assay to test for compound auto fluorescence at 590 nm (red) in HEK293 cell free culture (AID 720683)
# Method in brief: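 Cell-free wells of DMEM with 10% FBS received compound, and intrinsic fluorescence was read at excitation/emission 540/590 nm. Values expressed as equivalence to Rose Bengal sodium.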
# [11] = qHTS assay to test for compound auto fluorescence at 590 nm (red) in HepG2 cell free culture (AID 720684)
# Method in brief: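 Rose Bengal sodium served as the reference for red signal. Test compounds were dispensed into serum-containing MEM (10% FBS) without cells, and plates were read at 540/590 nm.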
# [12] = qHTS assay to test for compound auto fluorescence at 535 nm (green) in HepG2 cell free culture (AID 720686)
# [13] = qHTS assay to test for compound auto fluorescence at 460 nm (blue) in HepG2 cells (AID 720687)
# Method in brief: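 HepG2 cells in MEM with 10% FBS, attached overnight at 37 C, were exposed to compound or DMSO for 1 hr at 37 C, 5% CO2. Blue fluorescence was read at 405/460 nm, with triamterene as reference fluorophore.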
# [14] = molecular target: Glucocorticoid receptor (Homo sapiens) (UniProt P04150); assay: qHTS assay to identify small molecule agonists of the glucocorticoid receptor (GR) signaling pathway (AID 720691; active means well fitted activation curve with a large enough effect in the signal ratio in the repeat runs, not every such curve was filed as active; the % refers to the signal ratio)
# Chain of Glucocorticoid receptor (Homo sapiens) (P04150 whole entry, looked up): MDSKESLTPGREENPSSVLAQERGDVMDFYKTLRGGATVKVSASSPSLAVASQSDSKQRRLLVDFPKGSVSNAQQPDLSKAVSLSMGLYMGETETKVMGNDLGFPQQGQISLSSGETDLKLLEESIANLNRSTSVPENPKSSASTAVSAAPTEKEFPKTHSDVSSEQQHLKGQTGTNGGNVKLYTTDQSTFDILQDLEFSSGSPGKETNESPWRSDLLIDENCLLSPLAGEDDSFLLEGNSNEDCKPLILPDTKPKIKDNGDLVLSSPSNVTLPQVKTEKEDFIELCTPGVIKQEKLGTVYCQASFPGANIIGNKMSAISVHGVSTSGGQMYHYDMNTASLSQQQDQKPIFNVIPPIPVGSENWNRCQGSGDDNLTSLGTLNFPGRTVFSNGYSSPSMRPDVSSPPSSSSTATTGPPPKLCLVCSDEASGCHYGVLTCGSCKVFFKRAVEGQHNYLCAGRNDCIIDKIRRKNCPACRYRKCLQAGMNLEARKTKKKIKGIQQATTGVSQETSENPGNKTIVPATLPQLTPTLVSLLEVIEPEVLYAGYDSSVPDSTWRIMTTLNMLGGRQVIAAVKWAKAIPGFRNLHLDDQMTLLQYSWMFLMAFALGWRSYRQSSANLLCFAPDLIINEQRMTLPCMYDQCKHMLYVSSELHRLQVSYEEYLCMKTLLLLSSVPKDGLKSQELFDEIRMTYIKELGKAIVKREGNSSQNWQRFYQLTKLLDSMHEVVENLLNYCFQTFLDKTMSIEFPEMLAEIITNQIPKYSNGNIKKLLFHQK
# Method in brief: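 A HeLa cervical cancer line expressing GR and a glucocorticoid response element-driven beta-lactamase gene is treated with compounds for 18 h; LiveBLAzer B/G FRET substrate is then applied and fluorescence read.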
# [15] = molecular target: Glucocorticoid receptor (Homo sapiens) (UniProt P04150); assay: qHTS assay to identify small molecule antagonists of the glucocorticoid receptor (GR) signaling pathway (AID 720692; active means well fitted inhibition curve with a large enough effect in the signal ratio in the repeat runs, not every such curve was filed as active; the % refers to the signal ratio)
# Method in brief: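 GRE-bla HeLa line, dex-stimulated (5 nM final). Compound exposure 18 h, 37 C. Beta-lactamase FRET read after 2 h RT substrate.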
# [16] = qHTS assay to test for compound auto fluorescence at 535 nm (green) in HepG2 cells (AID 720675)
# [17] = qHTS assay to test for compound auto fluorescence at 460 nm (blue) in HEK293 cell free culture (AID 720681)
# Method in brief: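 Compounds were added to cell-free DMEM with 10% FBS and fluorescence read directly. The blue channel used 405 nm excitation and 460 nm emission, with triamterene as the reference fluorophore.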
# [18] = qHTS assay to test for compound auto fluorescence at 535 nm (green) in HEK293 cell free culture (AID 720682)
# Method in brief: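 Steps: dispense DMEM/10% FBS into empty wells; pin in compound or DMSO; measure fluorescence at 485/535 nm. Values are fluorescein equivalents.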
# [19] = qHTS assay to test for compound auto fluorescence at 460 nm (blue) in HepG2 cell free culture (AID 720685)
# Method in brief: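 Cell-free plates of MEM plus 10% FBS received 23 nL compound or DMSO vehicle; blue-channel (405/460 nm) intensity scored against triamterene as reference fluorophore.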
SMILES,outcome [1],outcome [2],Potency [3],Potency [4],Potency [5],outcome [6],outcome [7],outcome [8],outcome [9],outcome [10],outcome [11],outcome [12],outcome [13],outcome [14],Potency [15],outcome [16],outcome [17],outcome [18],outcome [19]
Nc1nc(N)nc(-c2ccccc2)n1,inactive,inactive,inactive,inactive,inactive,inactive,inactive,inactive,inactive,inactive,inactive,inactive,inactive,inactive,inactive,–,–,–,–
CC(C)(C)c1cc(Cc2cc(C(C)(C)C)c(O)c(C(C)(C)C)c2)cc(C(C)(C)C)c1O,inactive,inactive,inactive,inactive,inactive,inactive,inactive,inactive,inactive,–,inactive,inactive,–,inactive,inactive,inactive,inactive,–,–
COc1ccc(N)c(C)c1,inactive,inactive,inactive,inactive,inactive,inactive,inactive,inactive,inactive,inactive,inactive,inactive,inactive,–,–,–,–,inactive,–
CC(=O)OC1CC(C)OC(C)O1 (centres undefined),inactive,–,inactive,inactive,inactive,inactive,inactive,inactive,inactive,–,inactive,–,inactive,inactive,inactive,–,inactive,–,inactive
CCCCC(C=O)CC (centres undefined),inactive,inactive,inactive,inactive,inactive,inactive,inactive,inactive,inactive,inactive,inactive,–,–,inactive,inactive,–,inactive,–,inactive
O=C1c2ccccc2CCc2ccccc21,inactive,inactive,inactive,inactive,31.3 µM (active),inactive,inactive,inactive,inactive,–,inactive,inactive,–,–,–,–,inactive,inactive,inactive
CCCCCCCO,inactive,inactive,inactive,inactive,inactive,inactive,inactive,inactive,inactive,–,inactive,inactive,–,inactive,inactive,–,inactive,inactive,inactive
O=S(=O)(O)c1ccccc1,–,inactive,inactive,inactive,inactive,inactive,inactive,inactive,inactive,–,inactive,inactive,inactive,inactive,inactive,inactive,–,inactive,–
O=C(O)c1cc2ccccc2cc1O,inactive,inactive,inactive,inactive,54.1 µM (active) and 54.5 µM (active),inactive,inactive,inactive,inactive,inactive,inactive,–,–,inactive,inactive,inactive,inactive,inactive,–
